# According to ChEMBL document CHEMBL4513216, “Probing the Open Global Health Chemical Diversity Library for Multistage-Active Starting Points for Next-Generation Antimalarials” (ACS Infect Dis, 2020):
# Screen size: about 68,000 compounds; about 2,700 (4%) showed an effect of 50% or more. The list comes from a sample in which strong results are over-represented; it also holds similar structures and randomly drawn compounds.
# Tested on: Plasmodium berghei
# Assay: Screen against P. berghei liver stage (PbLuc), transformed with Luciferase, at 2uM
# Format: functional, HepG2
# Settings: tested at 2 uM
row,Structure (SMILES),INHIBITION
1,Cc1ccc(N2CCCC(NCCS(C)(=O)=O)C2)nn1 (stereo not given),52.6%
2,CCn1c(CC2CCN(S(=O)(=O)N3CCCCC3)CC2)nn(C)c1=O,50.41%
3,O=C(C1CCCC1)N1CCOC(c2nc(-c3ncccn3)no2)C1 (stereo not given),22.81%
4,Cc1cncc(C(=O)N2C[C@@H](C(=O)O)[C@H](C(C)C)C2)c1,44.23%
5,c1cnc(-c2nn3c(CN4CCCCC4)nnc3s2)cn1,7.91%
6,Cn1cnnc1S(=O)(=O)C1CCN(C(=O)c2ccco2)CC1,31.78%
7,O=C(NCC1CCOC1)c1cc(-c2ccc(Cl)cc2)n[nH]1 (stereo not given),61.07%
8,CCn1cc(S(=O)(=O)N2CCC(C3CCCCN(C)C3=O)CC2)c(C)n1 (stereo not given),-12.21%
9,c1csc(CN2Cc3nccn3CC(Cn3cncn3)C2)n1 (stereo not given),-43.55%
10,Cc1[nH]c2ccccc2c1-c1ccnc(NCCN2CCCCC2)n1,-2.21%
11,Cc1cc(C)n(C2CCCN(C(=O)CCCNc3ncccn3)C2)n1 (stereo not given),26.71%
12,COCc1cc(N(C)CCC(O)c2ccccc2)n2nccc2n1 (stereo not given),45.87%
13,Cc1ccc2cccc(Oc3nc(C)c(C(=O)O)s3)c2n1,27.11%
14,Cc1nc(C(=O)NC2CCN(CCOc3ccc(Br)cc3)CC2)cs1,31.51%
15,C[S+]([O-])c1nncn1CC(=O)c1ccc(Br)cc1 (stereo not given),-59.71%
16,COc1ccc(C2CCCN2C(=O)NCCn2ccnc2)cc1 (stereo not given),26.61%
17,Cc1nn(-c2ccccc2)c(C)c1CN1CCNCC1,1.79%
18,CCSCCNC(=O)Nc1cc(C(=O)N2CCOCC2)ccc1Cl,-0.24%
19,Cc1cc(C)n(CC2CCCCN2CC(=O)NC2CCOCC2)n1 (stereo not given),27.5%
20,COC(=O)c1ccc2ccn(CC3CCCO3)c(=O)c2c1 (stereo not given),52.21%
21,Cc1ccc(S(=O)(=O)N2CCOCC2C(N)=O)c(F)c1 (stereo not given),14.17%
22,O=C(NCC1CCOC1)N1CCN(Cc2ccc3c(c2)CCO3)CC1 (stereo not given),10.62%
23,CCn1cnnc1CNC(=O)N(C)Cc1ccc(F)c(F)c1,-2.9%
24,CCOCC(=O)N1CCC[C@]2(C[C@@H](OCc3ccncc3)CO2)C1,55.15%
25,CC(C)CS(=O)(=O)CCNC(=O)Nc1cccc2ncccc12,-41.73%
26,N#Cc1nc(COc2ccc3c(c2)OCO3)oc1NC1CC1,51.42%
27,CCN1C(=O)C(C#N)=C(C)/C(=C/C2=Cc3ccccc3OC2)C1=O,45.67%

row,Structure (SMILES),INHIBITION
1,CC(C)CN1CC[C@@H]2[C@H](CC1)N(C(=O)c1ccccc1)CCS2(=O)=O,-1.31%
2,NS(=O)(=O)N1CCc2ccc(NC(=O)CC(F)(F)F)cc21,6.91%
3,CC(=O)N1CCC2(CCN(S(=O)(=O)c3ccccc3)CC2)C1,11.18%
4,CCN(CC)C(=O)c1ccn(COc2ccc(F)cc2)n1,17.7%
5,Cc1ccc(-c2nc(CN3CCN(S(=O)(=O)N(C)C)CC3)cs2)o1,53.12%
6,Cc1ccc(C(C)N(C)Cc2nc3c(cnn3C)c(=O)[nH]2)cc1 (stereo not given),28.65%
7,CC(C)c1cc(NC2CCN(C(=O)N3CCCC3)CC2)ncn1,52.98%
8,C1CCCN(c2nc(C3CC3)no2)CC1,28.02%
9,O=C(c1cnc(OCC(F)(F)F)c(Cl)c1)N1CCc2ccc(O)cc2C1,64.2%
10,CC(C)c1ncc2c(n1)CN(CC(=O)Nc1ccncc1)CC2,-36.7%
11,COC(=O)C1CCN(C(=O)Cn2ccc(-c3ccccc3)n2)CC1,-7.16%
12,COC(=O)c1cc2n(n1)CCCN(C(=O)Cc1c[nH]c3ccccc13)C2,19.27%
13,CC(CCNC(=O)NCCNc1cnccn1)c1ccccc1 (stereo not given),-24.05%
14,CCc1csc(CNc2nc3c(s2)c(C)nn3C)n1,28.14%
15,CCN(C)C(=O)c1cccc(S(=O)(=O)NCCc2csc(N)n2)c1,67.22%
16,CC(C)c1ccc(OCC(=O)N(C)C)cc1,-32.48%
17,Cc1ccc(NC2CCN(C(=O)c3ccc(C)o3)CC2)nn1,-47.54%
18,c1cc(CNCc2ccc3c(c2)CCO3)cc(N2CCOCC2)n1,57.82%
19,CC1(C)CC(N(Cc2cccnc2)Cc2cccc(F)c2)CC(C)(C)N1,-4.26%
20,COCCNC(=O)C(C)n1nc(-c2ccc(C)o2)cc(N)c1=O (stereo not given),-21.09%
21,CN1CCN(Cc2nnc(C3CCN(CC4CC4)CC3)n2C)CC1,-0.04%
22,Cc1ncsc1CNC(=O)N1CCN(Cc2ccccc2)CC1C (stereo not given),51.4%
23,COc1cc2c(nn1)CCN(Cc1noc(-c3ccccc3)n1)C2,0.12%
24,CN1CCN(CCc2ncnn2-c2ccc3c(c2)OCO3)CC1,65.76%
25,CCOC(=O)CSc1ccc(-c2nc(CC)no2)cn1,46.51%
26,O=C(NCCCc1nc(=O)[nH][nH]1)c1ccc(Cl)cn1,43.28%
27,COc1cccc(-n2cc(CN(C)C(=O)c3cnc(O)cn3)cn2)c1,-6.27%

row,Structure (SMILES),INHIBITION
1,O=C(CCc1cc2n(n1)CCCNC2)N1CCSCC1,-9.98%
2,CCc1nccn1C1CCCN(C(=O)c2ccnc(C)n2)C1 (stereo not given),20.53%
3,Cc1nc2n(n1)CC(NCc1cnn(-c3ccccc3)n1)CC2 (stereo not given),24.88%
4,Cc1cc(CN2CCC(CNC(=O)c3ccc4[nH]cnc4c3)C2)[nH]n1 (stereo not given),-48.91%
5,c1ccc(CCCN2CCCC2Cn2cncn2)cc1 (stereo not given),1.63%
6,CNC(=O)c1cccc(NC(=O)Cn2nc(-c3cccs3)oc2=O)c1,17.39%
7,CN1C(=O)CCCC12CCCN(Cc1nccs1)C2 (stereo not given),20.2%
8,COc1ccc(-c2cn([C@H](CO)CC(C)C)nn2)cn1,79.9%
9,COCCN1CCCC2(CCN(c3nccnc3N(C)C)C2)C1=O (stereo not given),-38.59%
10,Cc1cccc(C2CCCN2C(=O)CN(C)S(C)(=O)=O)c1C (stereo not given),-73.81%
11,COCc1nc(CNc2cc(C)on2)cs1,-65.51%
12,CN(C(=O)c1ccc(C#N)cc1)c1nnc(C2CCOC2)s1 (stereo not given),-7.22%
13,O=C(c1cscn1)N1CCC2(CN(Cc3ccsc3)C2)C1,-27.26%
14,CSCC(=O)N[C@H]1CN(CC2CCOCC2)C[C@@H]1c1ccccc1,37.15%
15,CNC(=O)c1sccc1S(=O)(=O)Nc1ccc(C)cc1,52.36%
16,Cn1ccnc1CN1CCC(CNS(=O)(=O)c2cccnc2)C1 (stereo not given),-43.75%
17,COc1ccc(-c2nnc(SCC(=O)NCC(C)C)[nH]2)c(OC)c1,-8.24%
18,CS(=O)(=O)c1cccc(C(N)c2ccc(F)cc2)c1 (stereo not given),-19.35%
19,Cc1nc(C)c(CN(C)C2CCN(C(=O)OC(C)(C)C)CC2)s1,73.62%
20,Cn1cc(C(O)CNC(=O)c2cc(Br)ccc2Cl)cn1 (stereo not given),20.29%
21,Cc1occc1C(=O)N1CCC2(CCCN(Cc3nccs3)C2)C1 (stereo not given),50.61%
22,Cc1nc(CN2C[C@@H]3CN(C(=O)C4(C#N)CC4)C[C@@H]3C2=O)cs1,25.5%
23,COCCn1cc(NC(=O)NCC(C)N2CCOCC2)cn1 (stereo not given),20.77%
24,N#Cc1ccc(NCc2cccc(COC3CCOCC3)c2)nc1,66.24%
25,Cc1cccc(NC(=O)c2[nH]nc(C(C)C)c2Br)n1,80.46%
26,COc1cccc(CC(=O)N2CCc3ncnc(C)c3CC2)c1,19.49%
27,CN1[C@@H]2CC[C@H]1CN(C(=O)c1ccc(-c3ccccc3)[nH]1)CC2,21.95%

row,Structure (SMILES),INHIBITION
1,O=C([C@H]1COC[C@H]2CN(C3CCOCC3)C[C@H]21)N1CCCO1,-17.39%
2,C[S+]([O-])c1nncn1CC(=O)c1ccc(Cl)c(Cl)c1 (stereo not given),20.66%
3,Cc1cccc(N2CCC3(CCCN3Cc3cn(C)nc3C)CC2)n1,50.32%
4,Cc1n[nH]c(C)c1CNC(=O)N(Cc1ccccc1)CC(C)(C)O,-16.94%
5,COc1ccccc1CC(=O)NC(C)c1nc2cccnc2n1C(C)C (stereo not given),24.44%
6,Cc1ccccc1CN1CCC2(CC1)CN(S(=O)(=O)c1ccccc1)C2,43.51%
7,CN(C)C(=O)c1cccc(C[S+]([O-])CC(=O)NC2CCCC2)c1 (stereo not given),-13.12%
8,CN1CCCC(c2cccc(-c3cccc(F)c3)n2)C1 (stereo not given),13.88%
9,CC1CN(CC(=O)NCCc2ccncc2)Cc2ccccc2O1 (stereo not given),11.9%
10,COc1ncnc(N)c1CNCCc1ccc(-n2cccn2)cc1,18.37%
11,CCn1cnnc1C1CCN(C(=O)c2ccccc2OC)CC1,-45.23%
12,COc1cccc(-n2c(C)cc(C(=O)NCCCC(N)=O)c2C)c1,30.29%
13,COCCNC(=O)N1CC(Cc2ccccc2F)C1,-41.64%
14,Cc1nc(CN2CCO[C@H]3[C@@H](Oc4ccccn4)CC[C@@H]32)cs1,27.9%
15,Cc1ccc(N2CCCC(N(C)c3ncnc4c3CCC4)C2)nn1 (stereo not given),-28.33%
16,CN(C)c1ncccc1CNC(=O)N(Cc1ccccc1F)C1CC1,-20.35%
17,Cc1ccc(C)c(CS(=O)(=O)CC(=O)NCCCOC(C)C)c1,22.1%
18,CCN(Cc1ccncc1)CC1(O)CCN(C(=O)c2ccccc2C)C1 (stereo not given),44.07%
19,Cc1cc(C(=O)N2CCN(C(=O)CCC3CCCCC3)CC2)n(C)n1,74.44%
20,Cn1ccc(CN2CCC(NC(=O)C3CCCCC3)CC2)cc1=O,-24.26%
21,Fc1cccc(C2(CNC3CCOC4(CCOCC4)C3)CCOCC2)c1 (stereo not given),-8.87%
22,Cc1nn(C)c2nc(N3CCCCC3c3ccc(F)cc3)sc12 (stereo not given),8.3%
23,Nc1ccc(C(=O)N2CCC(Oc3cccc(C(F)(F)F)c3)CC2)cn1,17.2%
24,Cc1cc(C)c(Cn2cncn2)cc1CN1CC[C@H](CO)[C@@H](O)C1,-64.63%
